{
  "source": "the OligoGym collection",
  "data": [
    {"target": "ASPRV1", "test": "pooled miR-30 sensor sort-seq; sequence = guide strand", "conditions": "shRNA", "values": [
      {"sequence": "TTCAGGAACCTTAGCTTGGTGA", "sensor-assay potency score (higher = more potent)": -1.12},
      {"sequence": "TTTGTCATCAACAGCAGCTTGA", "sensor-assay potency score (higher = more potent)": -0.258},
      {"sequence": "TTTCAGGAACCTTAGCTTGGTG", "sensor-assay potency score (higher = more potent)": -0.909},
      {"sequence": "TTCAGCACCATTGGCCACCTTT", "sensor-assay potency score (higher = more potent)": -0.724},
      {"sequence": "TCTTTCAGGAACCTTAGCTTGG", "sensor-assay potency score (higher = more potent)": -0.57},
      {"sequence": "TTGAGTCTTTGTCATCAACAGC", "sensor-assay potency score (higher = more potent)": -1.26},
      {"sequence": "ATTGATGACTTCAAAGCTGTGC", "sensor-assay potency score (higher = more potent)": 0.217},
      {"sequence": "TTGCCTAGGGACACCGCTGTAT", "sensor-assay potency score (higher = more potent)": -1.05},
      {"sequence": "TAGCTTGGTGATATGGTCCCAA", "sensor-assay potency score (higher = more potent)": 0.0777},
      {"sequence": "TCATTGATGACTTCAAAGCTGT", "sensor-assay potency score (higher = more potent)": -0.318}
    ]},
    {"target": "ASTE1", "test": "pooled miR-30 sensor sort-seq; sequence = guide strand", "conditions": "shRNA", "values": [
      {"sequence": "TTGAACTGAAGCAAAGACGGTG", "sensor-assay potency score (higher = more potent)": 0.0207},
      {"sequence": "TAGCTTTGCTTTGGTCTCGGTG", "sensor-assay potency score (higher = more potent)": -0.912},
      {"sequence": "TTTTCAACCATTAACAACCCAA", "sensor-assay potency score (higher = more potent)": -0.22},
      {"sequence": "TTGAATTTGATCTACCTTTTGG", "sensor-assay potency score (higher = more potent)": -0.435},
      {"sequence": "TTATCTAGTGCTTCGGTAGGGT", "sensor-assay potency score (higher = more potent)": 0.589},
      {"sequence": "TAGAACAGCTGGTATTCTGTTT", "sensor-assay potency score (higher = more potent)": -0.362},
      {"sequence": "TTATCTGAAATGTCACATCCTC", "sensor-assay potency score (higher = more potent)": 0.002},
      {"sequence": "TTCATTACTATGATCTTCCACA", "sensor-assay potency score (higher = more potent)": -0.12},
      {"sequence": "TTTTTGAATTTGATCTACCTTT", "sensor-assay potency score (higher = more potent)": -0.342},
      {"sequence": "TAGATATTCATAAAGTTGCTTA", "sensor-assay potency score (higher = more potent)": -0.483},
      {"sequence": "TATTCTTCCATGGAACAGCAGA", "sensor-assay potency score (higher = more potent)": -0.626},
      {"sequence": "TTTTTTTTTGAATTTGATCTAC", "sensor-assay potency score (higher = more potent)": -0.318}
    ]},
    {"target": "ATG13", "test": "pooled miR-30 sensor sort-seq; sequence = guide strand", "conditions": "shRNA", "values": [
      {"sequence": "AAATTTAATAAACTTGTCCAGG", "sensor-assay potency score (higher = more potent)": -1.15},
      {"sequence": "TTGCTAAGTTGAACCAATCTGA", "sensor-assay potency score (higher = more potent)": 0.054},
      {"sequence": "TTTATCACACTTTTCATTCATT", "sensor-assay potency score (higher = more potent)": -0.513},
      {"sequence": "TTGAGAGTCTTCTACAGACGGG", "sensor-assay potency score (higher = more potent)": -0.452},
      {"sequence": "TGACAGTCTGTTGTACACCGTG", "sensor-assay potency score (higher = more potent)": -0.356},
      {"sequence": "TTGGAGAAGATGATGAACGAGT", "sensor-assay potency score (higher = more potent)": 0.0356},
      {"sequence": "TTCAGTATCCTCACTACTGGAG", "sensor-assay potency score (higher = more potent)": -0.0842},
      {"sequence": "TATCATAACAAAGTCATCATGG", "sensor-assay potency score (higher = more potent)": 0.359},
      {"sequence": "TTCAGCAGCAATGACAGTCTGT", "sensor-assay potency score (higher = more potent)": 0.524},
      {"sequence": "TTCAAGACACCATATTTCCAGC", "sensor-assay potency score (higher = more potent)": -0.751},
      {"sequence": "TTGATTTCTTTATCACACTTTT", "sensor-assay potency score (higher = more potent)": -0.851}
    ]},
    {"target": "ATG16L1", "test": "pooled miR-30 sensor sort-seq; sequence = guide strand", "conditions": "shRNA", "values": [
      {"sequence": "TATCATTGCAACTGGATCCTGC", "sensor-assay potency score (higher = more potent)": 0.235},
      {"sequence": "TTTCTTGTAGCTGATTGTCATT", "sensor-assay potency score (higher = more potent)": -1.43},
      {"sequence": "TTTATGCAGACTTTGCTGCGTA", "sensor-assay potency score (higher = more potent)": -0.62},
      {"sequence": "TTCCCTGTGAGCACACTCCAGA", "sensor-assay potency score (higher = more potent)": -0.634},
      {"sequence": "TTGCAAAATCATTTGAAGCTGC", "sensor-assay potency score (higher = more potent)": 0.00437},
      {"sequence": "ATGAGTATCCACATTGTCCTGG", "sensor-assay potency score (higher = more potent)": -0.348},
      {"sequence": "TTTTTCTCCAAATACTTCCCAA", "sensor-assay potency score (higher = more potent)": -0.436}
    ]}
  ]
}
